“And” between values parts separate entries of the source, which are not always exact repeats. Identical values can stand only once. Unmarked numbers belong to inactive results. The source made the active and inactive calls.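 The calls were made as follows: active = inhibition at or above 50% relative to wild type and mutant plate controls; inactive = inhibition below 50%.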
Experiment: inhibitors of Chlamydomonas gravitaxis, primary screen, whole organism, Chlamydomonas reinhardtii, WT vs cilia-less mutant, absorbance, 96-well (AID 463189);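 also: 0% = wild type cc124 cells in DMSO and 100% = ciliumless bld1 mutant cells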
Details: OD600 absorbance, 2 days, at 10 µM, active compounds read high

| Structure (SMILES) | inhibition |
| --- | --- |
| CCCN1CC[C@@H]2c3cc(O)ccc3CC[C@@H]21 | -3.65% |
| CC(N)C(=O)OC(C)(C)Cc1ccc(Cl)cc1 (stereo not drawn) | -6.83% |
| CN(C(=O)Cc1ccc(Cl)c(Cl)c1)C(CN1CCCC1)c1cccc(OCC(=O)O)c1 (stereo not drawn) | 4.68% |
| NNCc1cccc(O)c1 | -4.41% |
| C[C@H](N)CN1CCc2ccc(Br)cc21 | -3.37% |
| C[C@]12CCC3C(CC[C@H]4C[C@H](O)CC[C@]34C)C1CC[C@@H]2C(=O)CO (stereo partly drawn) | 4.52% |
| C[N+]1(C)C2CCC1CC(OC(=O)C(CO)c1ccccc1)C2 (stereo not drawn) | -0.808% and 1.27% |
| C[N+]1(C)CCC(OC(=O)C(c2ccccc2)c2ccccc2)CC1 | -7.08% |
| C[N+](C)(C)CC(=O)O | 3.38% |
| NC(=O)CN1CC(O)CC1=O (stereo not drawn) | 9.01% |
| O=C(O)c1nn(Cc2ccc(Cl)cc2Cl)c2ccccc12 | -0.768% |
| COc1ccc2[nH]c3c(c2c1)CCNC3 | -4.14% |
| OCc1cnc[nH]1 | 3.19% |
| NC(CCCCCP(=O)(O)O)C(=O)O (stereo not drawn) | -3.46% |
| CN1CCc2cc(O)cc3c2[C@H]1Cc1ccc(O)c(O)c1-3 | -0.305% |
| Oc1ccc2c3c1O[C@H]1[C@@H](O)CC[C@@]4(O)C(C2)N(CC2CCC2)CCC314 (stereo partly drawn) | 3.28% |
| CN1CC[C@@]2(C)c3cc(O)ccc3N(C)C12 (stereo partly drawn) | -1.8% |
| C[Se]C[C@H](N)C(=O)O | 1.72% |
| CN1C2CCC1CC(OC(c1ccccc1)c1ccc(Cl)cc1)C2 (stereo not drawn) | 11.8% |

| Structure (SMILES) | inhibition |
| --- | --- |
| C[C@H](Cc1ccc2c(c1)OC(C(=O)O)(C(=O)O)O2)NC[C@H](O)c1cccc(Cl)c1 | 1.22% |
| c1ccc2cc(CC3=NCCN3)ccc2c1 | 1.93% |
| CCN(CC)C(=O)N[C@H]1C=C2c3cccc4[nH]cc(c34)C[C@H]2N(C)C1 | 8.76% |
| NC(=O)CI | -0.903% |
| O=P1(N(CCCl)CCCl)NCCCO1 (stereo not drawn) | -0.869% |
| CC(N)[C@H](O)c1ccc(O)c(O)c1 (stereo partly drawn) | 1.5% |
| C[C@]12Cc3cn4c(nc3C=C1CCC1C2CC[C@@]2(C)[C@H]1CC[C@@]2(O)C#N)nc1ccccc14 (stereo partly drawn) | 72.1% (active) |
| O=C(Cc1ccc(Cl)c(Cl)c1)N1CCCCC1CN1CCCC1 (stereo not drawn) | 1.42% |
| NCC(CP(=O)(O)O)c1ccc(Cl)cc1 (stereo not drawn) | -3.38% |
| Oc1ccc2c3c1O[C@H]1c4[nH]c5ccccc5c4C[C@@]4(O)C(C2)N(CC2CC2)CCC314 (stereo partly drawn) | 3.32% |
| COc1ccc(CCN)cc1O | 4.96% |
| CN[C@@H]1C[C@@H](c2ccc(Cl)c(Cl)c2)c2ccccc21 | 129% (active) |
| COc1ccc2c(c[n+](C)c3c4cc5c(cc4ccc23)OCO5)c1OC | 47% |
| NC(Cn1oc(=O)[nH]c1=O)C(=O)O (stereo not drawn) | -0.927% |
| O=[N+]([O-])c1cc(O)c(O)c([N+](=O)[O-])c1 | -10.8% |
| C=CCN1C[C@@H](C)N([C@H](c2ccc(C(=O)N(CC)CC)cc2)c2cccc(OC)c2)C[C@@H]1C | -6.39% |
| CCCN(CCC)C1CCc2cccc(O)c2C1 (stereo not drawn) | 1.17% |
| C[C@@H](N)Cc1cnc[nH]1 | -0.522% |
| N[C@@H](Cn1ccc(=O)[nH]c1=O)C(=O)O | -4.9% |

— PubChem BioAssay
